Source: PubChem BioAssay AID1159580 (chemical genetic matrix, 2015)
Where “and” joins values, the source holds several entries; their conditions need not be identical. Equal values may be shown once. About 2,000 (36%) of roughly 5,500 compounds were called active. Roughly 18% stayed inconclusive and do not appear here. No stated cut-off is given here; in the data, active means normalized growth mostly below about 0.91 (no sharp cut-off); inconclusive means no clear call, values can overlap the other calls; inactive means mostly above about 0.92. This is one part of the list.

Assay: chemical genetic growth profiling, strain panel (AID 1159580);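 further: tested at 20 µM; growth read once vehicle control cultures reached saturation at 30 °C; 1 = growth at the plate median or of vehicle wells; lower values mean less growth of the strain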
Settings: S. cerevisiae deletion strains, growth OD

Measured: normalized growth

CC1(C)S[C@@H]2[C@H](NC(=O)C(C(=O)O)c3ccccc3)C(=O)N2[C@H]1C(=O)O (stereo partly drawn)
inactive: locus YAL021C, strain ccr4, active compounds read low 0.979 | locus YAL026C, strain drs2, active compounds read low 0.979 | locus YAL030W, strain snc1, active compounds read low 0.985 | locus YBL061C, strain skt5, active compounds read low 0.959 | locus YBR009C, strain hhf1, active compounds read low 0.934 | locus YBR021W, strain FUR4, active compounds read low 0.998 | locus YBR023C, strain chs3, active compounds read low 0.966 | locus YBR171W, strain sec66, active compounds read low 0.948 | locus YBR229C, strain ROT2, active compounds read low 0.987 | locus YBR231C, strain swc5, active compounds read low 1 | locus YBR279W, strain paf1, active compounds read low 0.985 | locus YCL011C, strain gbp2, active compounds read low 0.933 | locus YCL016C, strain dcc1, active compounds read low 0.938 | locus YCL029C, strain bik1, active compounds read low 0.99 | locus YCL061C, strain MRC1, active compounds read low 0.976 | locus YCL069W, strain vba3, active compounds read low 0.985 | locus YCR088W, strain abp1, active compounds read low 0.996 | locus YDL005C, strain med2, active compounds read low 0.999 | locus YDL035C, strain GPR1, active compounds read low 1.02 | locus YDL040C, strain nat1, active compounds read low 0.997 | locus YDL074C, strain BRE1, active compounds read low 0.995 | locus YDL101C, strain DUN1, active compounds read low 0.982 | locus YDL134C, strain PPH21, active compounds read low 0.999 | locus YDL185W, strain tfp1, active compounds read low 0.982 | locus YDL192W, strain arf1, active compounds read low 0.98 | locus YDR001C, strain nth1, active compounds read low 0.98 | locus YDR069C, strain doa4, active compounds read low 0.978 | locus YDR101C, strain arx1, active compounds read low 0.994 | locus YDR137W, strain rgp1, active compounds read low 0.944 | locus YDR159W, strain sac3, active compounds read low 1.01 | locus YDR162C, strain NBP2, active compounds read low 1.01 | locus YDR195W, strain ref2 0.987 | locus YDR297W, strain sur2, active compounds read low 0.969 | locus YDR318W, strain mcm21, active compounds read low 0.99 | locus YDR334W, strain swr1, active compounds read low 0.926 | locus YDR335W, strain msn5, active compounds read low 0.978 | locus YDR388W, active compounds read low 0.995 | locus YDR392W, strain spt3, active compounds read low 0.895 | locus YDR502C, strain sam2, active compounds read low 0.995 | locus YEL003W, strain gim4, active compounds read low 0.99 | locus YEL037C, strain rad23, active compounds read low 0.977 | locus YEL061C, strain CIN8 (second series), active compounds read low 0.989 | locus YEL061C, strain CIN8, active compounds read low 1 | locus YER015W, strain faa2, active compounds read low 0.986 | locus YER016W, strain bim1, active compounds read low 0.962 | locus YER110C, active compounds read low 0.979 | locus YER111C, strain swi4, active compounds read low 0.979 | locus YER155C, strain BEM2 (second series), active compounds read low 1.03 | locus YER155C, strain BEM2, active compounds read low 0.991 | locus YER167W, strain BCK2, active compounds read low 0.993 | locus YFR010W, strain ubp6, active compounds read low 0.962 | locus YGL078C, strain dbp3, active compounds read low 0.993 | locus YGL086W, strain mad1, active compounds read low 0.989 | locus YGL167C, strain pmr1, active compounds read low 0.96 | locus YGL173C, strain kem1, active compounds read low 0.96 | locus YGL227W, strain vid30, active compounds read low 0.985 | locus YGL240W, strain doc1, active compounds read low 1.01 | locus YGL248W, strain PDE1, active compounds read low 0.982 | locus YGL253W, strain hxk2, active compounds read low 0.982 | locus YGR135W, strain pre9, active compounds read low 0.988 | locus YGR252W, strain gcn5, active compounds read low 0.981 | locus YHR013C, strain ard1, active compounds read low 0.949 | locus YHR027C, strain rpn1, active compounds read low 0.945 | locus YHR030C, strain SLT2, active compounds read low 0.991 and 1.01 | locus YHR079C, strain IRE1 (second series), active compounds read low 0.989 | locus YHR079C, strain IRE1, active compounds read low 1.02 | locus YHR094C, strain hxt1, active compounds read low 0.984 | locus YHR129C, strain ARP1, active compounds read low 0.99 | locus YHR142W, strain chs7, active compounds read low 0.934 | locus YHR200W, strain rpn10, active compounds read low 0.985 | locus YIL066C, strain RNR3, active compounds read low 1.01 | locus YIL073C, strain SPO22, active compounds read low 1.03 | locus YIL125W, strain kgd1, active compounds read low 0.984 | locus YIR030C, strain dcg1, active compounds read low 0.987 | locus YJL092W, strain hpr5, active compounds read low 0.968 | locus YJL095W, strain BCK1 (second series), active compounds read low 0.975 | locus YJL095W, strain BCK1, active compounds read low 0.978 and 1 | locus YJL115W, strain asf1, active compounds read low 0.952 | locus YJL129C, strain trk1, active compounds read low 0.944 | locus YJL134W, strain LCB3, active compounds read low 0.992 | locus YJL154C, strain vps35, active compounds read low 0.982 | locus YJL164C, strain tpk1, active compounds read low 0.962 | locus YJL166W, strain qcr8, active compounds read low 0.977 | locus YJL168C, strain set2, active compounds read low 0.984 | locus YJL187C, strain SWE1 (second series), active compounds read low 0.988 | locus YJL187C, strain SWE1, active compounds read low 0.979 | locus YJR043C, strain POL32, active compounds read low 1.01 | locus YJR066W, strain TOR1, active compounds read low 0.992
